Rows were chosen to be rich in hits. Some 5.7% of all compounds tested hit in one or more screens of this group.
hcDAF12 agonist: activators of H. contortus DAF-12 nuclear receptor; HEK293 hcDAF-12 lit1-tk-luc reporter, luminescence; 0% DMSO, 100% Δ7-dafachronic acid; activation, % at 6.8 µM; 1.4% of 370,000 active;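 active = activation above the mean of all tested compounds plus 3 SD, cut at about 5.5% in these data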;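 also: 100% = response to 3 µM Δ7-dafachronic acid high control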
DAX1 inh-1: NR0B1 (DAX1) inhibition; AID 504766; P51843; inhibition, % at 6.75 µM; 0.99% of 340,000 active; HEK293 Gal4-DAX1 luciferase reporter, luminescence;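 active = inhibition above the mean over all tested compounds plus 3 SD, cut at about 4.2% in these data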;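 also: 0% = DAX1-transfected cells with DMSO and 100% = empty-vector control cells with DMSO; inhibition shows as a rise in luminescence from relieved DAX1 repression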
hgDAF12 agonist: activates the H. glycines DAF-12 receptor ligand-binding domain; HEK293 GAL4-hgDAF12 UAS-luciferase reporter, agonist luminescence; normalized to butyrate control; activation, % at 6.8 µM; 1.8% of 370,000 active; AID 687014;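 active = activation above a cutoff set at the mean of all screened compounds plus 3 SD, cut at about 10% in these data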;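 also: 0% = DMSO wells and 100% = sodium butyrate wells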
AHR act: activators of human aryl hydrocarbon receptor; P35869; AHR-responsive luciferase reporter cells, luminescence; activation, % at 5 µM; 2.5% of 320,000 active; AID 2796; in the data active = activation above about 47%;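 also: 0% = vehicle wells and 100% = reference agonist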
DAX1 inh-2: DAX1 (NR0B1) inhibition, primary screen. HEK293T StAR-luciferase reporter, SF-1/DAX-1 repression relief. inhibition, % at 6.8 µM. 1.1% of 370,000 active. AID 652010;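 active = inhibition above the mean over all tested compounds plus 3 SD, cut at about 3.6% in these data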;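 also: 0% = DAX-1 cells with DMSO and 100% = cells lacking DAX-1 with DMSO; higher inhibition means more luminescence from relief of DAX-1 repression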
ssDAF12 agonist: activates DAF-12 receptor from parasite S. stercoralis | HEK293 ssDAF-12/GRIP1 lit1-tk-luc reporter, luminescence; % of 3 µM dafachronic acid response | activation, % at 6.8 µM | 1% of 370,000 active;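 active = activation above the mean over all tested compounds plus 3 SD, cut at about 0.9% in these data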;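 also: 0% = DMSO-only wells and 100% = 3 µM delta7-dafachronic acid wells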
AHR act cf: confirmation of human aryl hydrocarbon receptor activators; shares compounds with AHR act; human cells, AHR-responsive luciferase reporter, luminescence; activation, % at 9 µM; 87% of 2,300 active; in the data active = activation above about 49%;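 also: HepG2 hepatoma cells carrying a DRE-driven firefly luciferase reporter; 0% = vehicle wells and 100% = reference agonist wells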
PXR act counter: activates human PXR in AHR activator counter-screen | activation, % at 11.6 µM | 88% of 2,300 active | cell-based PXR reporter, luciferase luminescence | shares compounds with AHR act; in the data active = activation above about 11%;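 also: human hepatoma DPX-2 cells expressing full-length human PXR; 0% = DMSO and 100% = reference agonist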
DAX1 inh confirm: confirmation of human DAX1 (NR0B1) inhibitors. shares compounds with DAX1 inh-2. HEK293T StAR-promoter luciferase reporter, SF-1/DAX-1 repression. inhibition, % at 6.8 µM. 87% of 2,400 active. AID 652134;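 active = inhibition above the average of every tested compound plus 3 SD, cut at about 3.8% in these data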;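 also: 0% = DAX-1 cells with DMSO and 100% = no DAX-1 control cells with DMSO; active compounds raise luminescence by relieving repression of the StAR reporter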
Target sequence (P51843 whole entry, looked up): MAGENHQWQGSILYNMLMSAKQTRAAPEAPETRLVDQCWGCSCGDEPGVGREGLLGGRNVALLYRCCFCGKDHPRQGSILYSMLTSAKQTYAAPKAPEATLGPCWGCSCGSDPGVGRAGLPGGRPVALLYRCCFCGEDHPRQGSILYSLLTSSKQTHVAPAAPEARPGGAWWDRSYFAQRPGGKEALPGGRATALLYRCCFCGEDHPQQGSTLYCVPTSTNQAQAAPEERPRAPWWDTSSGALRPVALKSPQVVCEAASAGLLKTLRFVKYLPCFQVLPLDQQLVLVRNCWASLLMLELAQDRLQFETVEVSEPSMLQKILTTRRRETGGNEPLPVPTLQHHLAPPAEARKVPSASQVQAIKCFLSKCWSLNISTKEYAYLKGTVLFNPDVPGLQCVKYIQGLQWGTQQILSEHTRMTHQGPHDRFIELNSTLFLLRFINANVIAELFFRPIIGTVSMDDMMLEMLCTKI
SF1 AF2mut Luc: nonselective inhibitor or artifact in SF-1 mutant DAX1 counter-screen. shares compounds with DAX1 inh-2. HEK293 StAR-luciferase, SF-1 AF2 mutant, luminescence. inhibition, % at 6.8 µM. 78% of 2,400 active. AID 652136;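 active = inhibition above the mean of all tested compounds plus 3 SD, cut at about 3% in these data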;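 also: 0% = DAX-1 transfected cells with DMSO and 100% = cells without DAX-1 with DMSO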
LXR ag: activates human LXR-beta, counter-screen for hcDAF-12 agonists | shares compounds with hcDAF12 agonist | HEK293 Gal4-LXR tk-luc reporter, luminescence, 24 h; normalized: DMSO 0%, positive control 100% | activation, % at 6.8 µM | 3,400 tested, under 10 active | AID 743027;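 active = mean percent activation of the reporter above a cutoff set as the average over tested compounds plus their standard deviation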
hcDAF12 conf: confirmation of H. contortus DAF-12 agonists; shares compounds with hcDAF12 agonist; 61% of 3,400 active; HEK293 hcDAF-12 lit1-tk-luc reporter, luminescence; % of Δ7-dafachronic acid response; activation, % at 6.8 µM;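 active = mean activation across triplicate tests above the threshold derived from the earlier primary screen, cut at about 5.5% in these data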;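 also: 0% = DMSO only wells and 100% = 3 µM Δ7-dafachronic acid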
The depositor's hits bear a star; · = no result shown.

SMILES	hcDAF12 agonist	DAX1 inh-1	hgDAF12 agonist	AHR act	DAX1 inh-2	ssDAF12 agonist	AHR act cf	PXR act counter	LXR ag	hcDAF12 conf	others
CN(C)c1nc(N)nc(-c2nc3ccccc3s2)n1	9.3*	3	11*	80*	3	1.6*	167*	·	2	16*
COc1ccc(C(=O)Nc2cc(OC)c(Cl)cc2OC)cc1	5	1	1	42	1	0	·	·	·	·
C[C@H]1CN([C@@H](C)CO)C(=O)CCCn2nncc2CO[C@H]1CN(C)C(=O)C1CC1	1	2	-1	·	0	-1	·	·	·	·
Cc1ccc2cn[nH]c2c1NC(=S)NC(=O)c1ccccc1	-1	1	-1	14	-1	-2	·	·	·	·
Cc1ccccc1NP(=O)(c1ccccc1)c1nc2ccccc2s1 (stereo unspecified)	2	0	2	6	-1	0	·	·	·	·
Cc1ccccc1S(=O)(=O)Nc1nc2ccccc2nc1Cl	0	0	1	1	1	-1	·	·	·	·
COc1cc(CNc2ncnc3c2ncn3[C@H]2CN(CCc3ccccc3)C[C@@H](CO)O2)cc(OC)c1OC	-1	·	-4	·	-2	-1	·	·	·	·
CC1CCC(=NNC(=O)c2ccccc2-n2cccc2)CC1 (stereo unspecified)	-1	1	-1	40	2	-1	·	·	·	·
CCc1ccc(NCc2nc3ccccc3c(=O)[nH]2)cc1	11*	0	15*	43	5.1*	2.4*	·	·	1	7.6*	DAX1 inh confirm=14*;SF1 AF2mut Luc=9.3*
CCCC#Cc1ccc2c(c1)COc1c3ccccc3nn1-2	11*	5.5*	17*	109*	4.1*	2.6*	63*	-2	2	12*
CCOC(=O)N[C@H](C(=O)N1CCC[C@H]1C(=O)NCCc1ccccc1Cl)c1ccccc1	0	·	0	·	0	-1	·	·	·	·
Cc1c(-c2ccccn2)c(=O)[nH]n1-c1ccc(F)cc1	15*	2	26*	91*	4.2*	1.8*	77*	11*	2	15*
CN(C)c1nc(-c2cccnc2)nc(-c2ccccc2)c1C#N	-2	1	0	·	-1	-1	·	·	·	·
Cc1ccc(C)c2nc(SCC(=O)NCc3cccs3)c(C#N)cc12	0	0	-3	0	0	-1	·	·	·	·
C(=N\Nc1nc2ccccc2[nH]1)/c1ccccn1	3	-5	-3	·	-1	-1	·	·	·	·
CC(=O)C(=Cc1ccc(Cl)cc1)C(=O)c1ccccc1	-1	·	0	·	-3	-1	·	·	·	·
NC(=O)c1cc2ccc(O)cc2oc1=NCc1ccccc1	2	1	6	5	1	-1	·	·	·	·
Cc1ccc2nc(SCC(=O)NCC3CCCO3)c(C#N)cc2c1 (stereo unspecified)	1	0	2	5	0	-1	·	·	·	·
COc1ccc(-c2nc3ccccc3c(=O)[nH]2)cc1	7.4*	2	13*	110*	3	0	106*	23*	1	8.4*
O=C(CCn1nc(-c2ccccc2)ccc1=O)N1CCOCC1	-5	-1	2	8	1	-1	·	·	·	·
Cc1ccccc1C(=O)N(Cc1cccs1)C1CCS(=O)(=O)C1 (stereo unspecified)	0	0	5	-1	0	-2	·	·	·	·
S=C(Nc1ccccc1)c1nc2ccccc2s1	9.2*	2	12*	124*	1	1.1*	142*	10	1	8.9*
N/C(=N\OC(=O)c1cccc(Br)c1)c1ccccn1	17*	-3	3	99*	8.9*	1.4*	95*	4	1	12*	DAX1 inh confirm=17*;SF1 AF2mut Luc=11*
Cc1cc(SCC(=O)c2cccs2)nc2c(C)cccc12	6.8*	1	3	83*	0	-1	100*	65*	0	3
CNC(=O)c1cc2c(ccc3ccccc32)o1	7.9*	0	4	108*	0	-1	102*	13*	0	1
SMILES	hcDAF12 agonist	DAX1 inh-1	hgDAF12 agonist	AHR act	DAX1 inh-2	ssDAF12 agonist	AHR act cf	PXR act counter	LXR ag	hcDAF12 conf	others
Cc1cc(NCCOCCO)n2ncc(-c3ccc(Cl)cc3)c2n1	6.7*	4	10	126*	3.7*	1.0*	142*	28*	1	6.8*
N#C/C(=C/c1ccc(-c2ccc([N+](=O)[O-])cc2)o1)C(=O)Nc1nc(-c2cccs2)cs1	0	0	-2	·	0	0	·	·	·	·
CCc1nc2ccc(C(=O)Nc3ccc(NC(C)=O)cc3)cn2c1N(C)CCC(C)C	-3	·	-4	·	0	-2	·	·	·	·
COc1ccccc1C(=O)Nc1ccc2c(c1)OCO2	8.0*	2	9	146*	3	1.6*	147*	53*	1	10*
CCn1c(SCC(=O)NCCc2ccccc2)nc2c([nH]c3ccccc32)c1=O	7.2*	0	4	109*	1	0	86*	168*	0	6.7*
Cc1ccc(NC(=O)c2oc3ccccc3c2C)nc1	8.5*	2	13*	139*	8.2*	3.3*	141*	14*	1	16*	DAX1 inh confirm=8.4*;SF1 AF2mut Luc=5.5*
Cc1cc(C)n2nc(C(=O)Nc3ccc(S(=O)(=O)N(C)C)cc3)nc2n1	-2	1	-1	-2	0	-2	·	·	·	·
COc1cccc(C(=O)Nc2nnc(C(C)C)s2)c1	6.8*	0	10	133*	4.8*	0	0	28*	1	7.3*	DAX1 inh confirm=9.0*;SF1 AF2mut Luc=3.1*
CC(=O)Nc1ccc(S(=O)(=O)Nc2nc(C)nc3sc(C)c(C)c23)cc1	0	1	1	10	1	-1	·	·	·	·
COc1ccc(-n2nc3ccccc3n2)cc1	2	1	4	17	0	0	·	·	·	·
CC1(C)Cc2c(cnn2-c2ccccc2)C(NC(=O)c2ccc[n+]([O-])c2)C1 (stereo unspecified)	-1	1	0	-2	2	-1	·	·	·	·

Compound activity: PubChem, The Scripps Research Institute Molecular Screening Center
